The source made the active and inactive calls.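 The calls were made as follows: active = normalized viability below 100% at a tested concentration; inactive = the rest.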
Test: ovarian cancer cell viability with rucaparib, profiling panel, oncology-focused library, rucaparib conditional (AID 1508598)
Details: patient-derived ovarian cancer cells, CellTiter-Glo viability, 144 h, active compounds read low
[1] = at 0.000305 µM, OCI-C5x cells, with rucaparib 10 µM, 100% = cells with rucaparib alone
[2] = at 0.000305 µM, OCI-C5x cells, without rucaparib
[3] = at 0.000305 µM, OCI-P5x cells, with rucaparib 20 µM, 100% = cells with rucaparib alone
[4] = at 0.000305 µM, OCI-P5x cells, without rucaparib
[5] = at 0.00122 µM, OCI-C5x cells, with rucaparib 10 µM, 100% = cells with rucaparib alone
[6] = at 0.00122 µM, OCI-C5x cells, without rucaparib
[7] = at 0.00122 µM, OCI-P5x cells, with rucaparib 20 µM, 100% = cells with rucaparib alone
[8] = at 0.00122 µM, OCI-P5x cells, without rucaparib
[9] = at 0.00488 µM, OCI-C5x cells, with rucaparib 10 µM, 100% = cells with rucaparib alone
[10] = at 0.00488 µM, OCI-C5x cells, without rucaparib
[11] = at 0.00488 µM, OCI-P5x cells, with rucaparib 20 µM, 100% = cells with rucaparib alone
[12] = at 0.00488 µM, OCI-P5x cells, without rucaparib
[13] = at 0.0195 µM, OCI-C5x cells, with rucaparib 10 µM, 100% = cells with rucaparib alone
[14] = at 0.0195 µM, OCI-C5x cells, without rucaparib
[15] = at 0.0195 µM, OCI-P5x cells, with rucaparib 20 µM, 100% = cells with rucaparib alone
[16] = at 0.0195 µM, OCI-P5x cells, without rucaparib
[17] = at 0.0781 µM, OCI-C5x cells, with rucaparib 10 µM, 100% = cells with rucaparib alone
[18] = at 0.0781 µM, OCI-C5x cells, without rucaparib
[19] = at 0.0781 µM, OCI-P5x cells, with rucaparib 20 µM, 100% = cells with rucaparib alone
[20] = at 0.0781 µM, OCI-P5x cells, without rucaparib
[21] = at 0.313 µM, OCI-C5x cells, with rucaparib 10 µM, 100% = cells with rucaparib alone
[22] = at 0.313 µM, OCI-C5x cells, without rucaparib
[23] = at 0.313 µM, OCI-P5x cells, with rucaparib 20 µM, 100% = cells with rucaparib alone
[24] = at 0.313 µM, OCI-P5x cells, without rucaparib
[25] = at 1.25 µM, OCI-C5x cells, with rucaparib 10 µM, 100% = cells with rucaparib alone
[26] = at 1.25 µM, OCI-C5x cells, without rucaparib
[27] = at 1.25 µM, OCI-P5x cells, with rucaparib 20 µM, 100% = cells with rucaparib alone
[28] = at 1.25 µM, OCI-P5x cells, without rucaparib
[29] = at 5 µM, OCI-C5x cells, with rucaparib 10 µM, 100% = cells with rucaparib alone
[30] = at 5 µM, OCI-C5x cells, without rucaparib
[31] = at 5 µM, OCI-P5x cells, with rucaparib 20 µM, 100% = cells with rucaparib alone
[32] = at 5 µM, OCI-P5x cells, without rucaparib

Measured: viability

C[C@H]1C[C@H]2[C@@H]3CCC4=CC(=O)C=C[C@]4(C)[C@@H]3C(=O)C[C@]2(C)[C@]1(O)C(=O)CO
inactive: [1] 114% | [2] 123% | [4] 119% | [5] 118% | [6] 124% | [7] 105% | [8] 116% | [9] 110% | [10] 119% | [12] 119% | [13] 113% | [14] 122% | [15] 103% | [16] 122% | [17] 109% | [18] 122% | [19] 102% | [20] 125% | [21] 111% | [22] 125% | [23] 100% | [24] 126% | [25] 125% | [26] 129% | [27] 108% | [28] 130% | [29] 119% | [30] 148% | [31] 112% | [32] 125%
active: [3] 96.8% | [11] 96.6%

COc1cc([C@H]2c3cc4c(cc3[C@@H](O[C@@H]3O[C@@H]5CO[C@@H](C)O[C@H]5[C@H](O)[C@@H]3O)[C@H]3COC(=O)[C@H]23)OCO4)cc(OC)c1O
inactive: [1] 115% | [2] 108% | [5] 108% | [6] 103% | [9] 123% | [10] 100% | [11] 101% | [12] 101% | [13] 112% | [14] 103% | [17] 106%
active: [3] 99.3% | [4] 97.3% | [7] 96.5% | [8] 90.8% | [15] 98.6% | [16] 97.4% | [18] 95.6% | [19] 99.3% | [20] 98.6% | [21] 75.1% | [22] 64.7% | [23] 99.1% | [24] 82% | [25] 72% | [26] 61.6% | [27] 79.8% | [28] 42.6% | [29] 38.1% | [30] 29.3% | [31] 55.2% | [32] 26.7%

COc1cccc2c1C(=O)c1c(O)c3c(c(O)c1C2=O)C[C@@](O)(C(=O)CO)C[C@H]3O[C@H]1C[C@H](N)[C@@H](O)[C@H](C)O1
inactive: [1] 101% | [2] 108% | [3] 107% | [4] 105% | [6] 106% | [7] 103% | [8] 106% | [11] 106% | [17] 103%
active: [5] 94.3% | [9] 90.6% | [10] 95.4% | [12] 97.5% | [13] 78.4% | [14] 75.5% | [15] 92% | [16] 54.5% | [18] 83.9% | [19] 54% | [20] 30.8% | [21] 37.5% | [22] 43.3% | [23] 45.3% | [24] 15.5% | [25] 15.6% | [26] 31.1% | [27] 11.7% | [28] 10.8% | [29] 8.09% | [30] 2.52% | [31] 3.69% | [32] 5.43%

CC(C)CC(CC(=O)NO)C(=O)N[C@@H](Cc1ccc2ccccc2c1)C(=O)N[C@@H](C)C(=O)NCCN (stereo partly drawn)
active: [3] 90.2% | [7] 88.9% | [8] 99.8% | [11] 92% | [12] 94.4% | [15] 84.6% | [16] 100% | [19] 90% | [20] 92.6% | [23] 91.3% | [24] 92.3% | [27] 85.1% | [28] 86% | [31] 78.6% | [32] 88.3%
inactive: [1] 123% | [2] 120% | [4] 101% | [5] 111% | [6] 110% | [9] 123% | [10] 118% | [13] 123% | [14] 120% | [17] 132% | [18] 102% | [21] 114% | [22] 114% | [25] 134% | [26] 112% | [29] 112% | [30] 110%

COc1cccc2c1C(=O)c1c(O)c3c(c(O)c1C2=O)C[C@@](O)(C(=O)CO)C[C@H]3O[C@H]1C[C@H](N)[C@H](O)[C@H](C)O1
active: [19] 97.4% | [20] 82% | [23] 58.8% | [24] 32.7% | [25] 50% | [26] 16.5% | [27] 10.3% | [28] 13.8% | [29] 4.6% | [30] 1.33%
inactive: [1] 127% | [2] 120% | [3] 109% | [4] 109% | [5] 111% | [6] 111% | [7] 110% | [8] 106% | [9] 118% | [10] 117% | [11] 104% | [12] 108% | [13] 130% | [14] 110% | [15] 103% | [16] 106% | [17] 115% | [18] 103% | [21] 164% | [22] 125%
